# Hit rate of the full screen: of about 310,000 compounds, about 14,000 (4.5%) showed an effect of 50% or more. Effects have a minus sign here. For the sample, strong results were picked, then their nearest neighbours and some compounds at random.
# Biological target: human ether-à-go-go-related gene (hERG) potassium channel (human, UniProt Q12809)
# Assay: primary screen, population patch clamp on CHO cells stably expressing hERG; higher = less effect of the substance
# 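Also: peak tail current of the secondary pulse compared with the same well before compound.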
# human ether-à-go-go-related gene (hERG) potassium channel, sequence (Q12809 whole entry, looked up): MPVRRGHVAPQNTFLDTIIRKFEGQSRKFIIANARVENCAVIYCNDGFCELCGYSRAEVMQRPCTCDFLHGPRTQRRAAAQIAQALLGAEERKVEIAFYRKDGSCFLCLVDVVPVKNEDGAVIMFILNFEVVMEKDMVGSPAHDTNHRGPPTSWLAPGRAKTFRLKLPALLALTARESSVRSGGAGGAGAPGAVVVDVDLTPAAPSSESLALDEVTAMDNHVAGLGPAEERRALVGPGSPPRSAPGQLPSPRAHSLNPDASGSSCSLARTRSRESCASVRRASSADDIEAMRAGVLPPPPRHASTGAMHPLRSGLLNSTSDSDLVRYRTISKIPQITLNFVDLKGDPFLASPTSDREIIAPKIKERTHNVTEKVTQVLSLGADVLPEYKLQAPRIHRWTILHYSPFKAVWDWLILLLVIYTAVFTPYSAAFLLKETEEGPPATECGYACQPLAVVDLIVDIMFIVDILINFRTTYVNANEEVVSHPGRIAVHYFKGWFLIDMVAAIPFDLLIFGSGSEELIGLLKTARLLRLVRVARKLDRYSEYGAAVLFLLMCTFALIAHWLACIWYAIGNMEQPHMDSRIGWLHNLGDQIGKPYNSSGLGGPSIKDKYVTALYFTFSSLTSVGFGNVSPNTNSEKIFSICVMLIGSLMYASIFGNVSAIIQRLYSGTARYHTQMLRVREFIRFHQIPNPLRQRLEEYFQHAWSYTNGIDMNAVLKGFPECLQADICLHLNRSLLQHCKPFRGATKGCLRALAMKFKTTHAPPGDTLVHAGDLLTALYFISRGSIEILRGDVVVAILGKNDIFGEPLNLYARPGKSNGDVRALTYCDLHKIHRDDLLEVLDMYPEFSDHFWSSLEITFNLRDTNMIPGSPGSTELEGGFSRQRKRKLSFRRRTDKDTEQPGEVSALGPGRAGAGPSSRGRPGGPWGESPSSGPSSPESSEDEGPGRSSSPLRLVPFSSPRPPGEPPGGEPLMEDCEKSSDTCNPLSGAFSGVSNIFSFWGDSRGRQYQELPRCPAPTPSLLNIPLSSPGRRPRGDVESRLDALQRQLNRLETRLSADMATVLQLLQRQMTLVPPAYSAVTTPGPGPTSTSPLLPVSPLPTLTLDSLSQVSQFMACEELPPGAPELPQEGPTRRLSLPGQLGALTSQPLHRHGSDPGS
row,SMILES,"hERG current change (%, negative = inhibition) at 10uM [%]"
1,OC(CNCC1CCCCC1)COc1ccccc1 (centres unmarked),-0.428
2,Cc1ccc(-n2c(SCC(=O)Nc3ccc4cn[nH]c4c3)nnc2-c2ccco2)cc1,-62.4
3,O=C(/C=C/c1ccc(F)cc1)NC(=S)Nc1ccccc1C(=O)NC1CCCCC1,2.56
4,CCC(C)(C)n1nnnc1C(c1cccnc1)N1CCCC(C)C1 (centres unmarked),3.14
5,O=C(NCC1(N2CCCCC2)CCCCC1)c1ccc(NS(=O)(=O)c2ccc(F)cc2)cc1,-42.9
6,CCOC(=O)c1ccc(NC(=O)c2cccc(C)c2[N+](=O)[O-])cc1,4.73
7,N#C/C(=C\c1cn(-c2ccccc2)nc1-c1cccnc1)c1nnc2n1CCCCC2,-63.2
8,O=C(NC(=S)N(Cc1ccccc1)Cc1ccccc1)c1ccccc1F,18.5
9,COc1ccc(NS(=O)(=O)c2cc3c(cc2C)NC(=O)CO3)c(OC)c1,-15.3
10,COC(=O)c1cc(S(=O)(=O)NC2CCCCC2)cn1C,10.5
11,Cc1ccc2nccc(C(=O)N3CCCC(N4CCN(c5ccc(F)cc5)CC4)C3)c2c1 (centres unmarked),-48.5
12,COc1ccc2oc(C(=O)OCC(=O)N3CCCC(C)C3)c(C)c2c1 (centres unmarked),-39.4
13,COC(=O)C1C2CCC(C2)C1C(=O)OCC(=O)c1ccc(C)cc1 (centres unmarked),-19.5
14,C/C=C/n1ccnc1CC(O)(c1ccccc1)c1ccc(C)cc1 (centres unmarked),-22.5
15,Cn1c(C(=O)N2CCC(C(=O)N3CCOCC3)CC2)cc2sccc21,7.59
16,N#Cc1ccc(CN2CCN(C(=O)c3cc(C4CC4)nn3-c3ccccc3)CC2)cc1,-57.2
17,Cc1nn(Cc2ccccc2)c(C)c1C(=O)OCC(=O)Nc1cccc(S(N)(=O)=O)c1,-0.587
18,CN1CCN(C(=O)C2CCN(c3ncnc4c3nc3n4CCCCC3)CC2)CC1,17.7
19,CN(C)CCCNC(=O)c1cc(C(=O)c2c(Cl)cccc2Cl)c[nH]1,-9.62
20,CCc1nnc(NS(=O)(=O)c2ccc(N3C(=O)C4CC=C(Cl)CC4C3=O)cc2)s1 (centres unmarked),4.84
21,COCCCn1c(=O)c2sccc2n2c(CCCC(=O)N3CCN(c4ccccn4)CC3)nnc12,-2.18

row,SMILES,"hERG current change (%, negative = inhibition) at 10uM [%]"
1,Nc1c2c(nc3ccccc13)N(C1CCCCC1)CC2,-65.6
2,O=C(c1ccccc1)N1CCN(CCc2ccccn2)CC1,8.41
3,C=CCn1c(=O)c(C=Nc2c(OC)cccc2[N+](=O)[O-])c(O)n(CCCC)c1=O,-23.8
4,CN1CCN(c2nc3c(c(=O)[nH]c(=O)n3C)n2Cc2ccc([N+](=O)[O-])cc2)CC1,-59
5,O=C(OCC(=O)N1CCN(C(=O)c2ccco2)CC1)c1ccc(Cl)c(Cl)c1,-62.9
6,COc1ccc(N2CCN(C(=O)Cn3cnc4sc(C)c(S(=O)(=O)N5CCOCC5)c4c3=O)CC2)cc1,-20.7
7,COc1ccc(NC(=O)CN2CCOCC2)cc1.O=C(O)C(=O)O,13
8,Cc1ccsc1CN(C)C(=O)c1cc(S(=O)(=O)N2CCOCC2)ccc1N1CCCC1,-40.5
9,COc1ccc(OCCOCCN2CCc3ccccc3C2)cc1,-69.9
10,CCCNC(=O)c1ccc(N2CCC3(CC2)CC(c2cccc(Br)c2)=NO3)c([N+](=O)[O-])c1,-14.2
11,COc1ccccc1C1C(C#N)=C(N)Oc2cc(C)n(Cc3ccccn3)c(=O)c21 (centres unmarked),-2.81
12,CCOc1ccc(NC(=O)c2sc3nc(C)nc(N4CCOCC4)c3c2C)cc1,-50.7
13,CSc1nccc(Oc2cncc(Cl)c2)n1,8.61
14,Cn1c(=O)c2c(nc(SCC(=O)NCC3CCCO3)n2Cc2ccc(F)cc2)n(C)c1=O (centres unmarked),-41.6
15,CCC(C)NC(=O)c1cn(CC)c2cc(N3CCN(C(=O)c4ccco4)CC3)c(F)cc2c1=O (centres unmarked),-55.2
16,O=C(c1cccs1)N1CCCC(N2CCN(c3cccc(C(F)(F)F)c3)CC2)C1 (centres unmarked),-68.4
17,CCCCN(CCCC)CCNC(=O)c1cn(C)c2ccc(S(=O)(=O)N3CCCC3)cc2c1=O,-57.9
18,Cc1nc(Nc2ccc(S(N)(=O)=O)cc2)sc1-c1ccccc1,12.9
19,OC(COc1cccc2ccccc12)CN1CCN(c2ccc(Cl)cc2)CC1 (centres unmarked),-3.42
20,Cc1ccc(NC(=O)c2sc3nc(C)nc(N4CCN(c5ccccn5)CC4)c3c2C)c(C)c1,-40.1
